Screening data (PubChem)
Shown are actives, neighbours in structure and some others; about 0.91% of the full set was active somewhere.
BLM inh-1 = inhibitors of human Bloom syndrome helicase BLM; recombinant BLM DNA unwinding, fluorescence dequenching; P54132; hit rate 0.2% among 350,000; Potency, µM (doses to about 56.1 µM), for inactives: at the top dose activity change, negative = inhibition, hits mostly inhibitors;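 further: plate controls were vehicle for no effect and no enzyme for full effect; nearly all actives have a fitted effect of over 35% in size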
WRN inhibitor = inhibitors of human WRN helicase | hit rate 0.46% among 360,000 | AID 651768 | WRN helicase unwinding, fluorescent forked duplex, kinetic | Q14191 | Potency, µM (highest dose often 114 µM), for inactives: top-dose activity change, negative = inhibition, actives largely listed as inhibitors; further: nearly all actives have a fitted effect of over 55% in size
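Fluorescence dequenching readout, ex 525 nm/em 598 nm, kinetic mode: forked duplex DNA (100 nM final) with adjacent fluorophore and quencher unwound by WRN (20 nM final) with 2 mM ATP. Compound preincubation 15 min, room temperature.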
TR SRC2 fluor cs = Texas Red fluorescence interference in TRb-SRC2 counter-screen | hit rate 0.29% among 280,000 | TRb/SRC2 Texas Red total fluorescence interference | Potency, µM (top dose mostly 106 µM), inactives show at the highest dose fluorescence change, negative = quenching; active means well fitted curve in either direction with a large enough effect; inconclusive means small, poorly fitted or top-dose-only effect
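Human TRβ ligand-binding domain (0.6 uM) and Texas Red SRC2 peptide (20 nM) in Tris buffer with 1 uM T3 and 5% DMSO were incubated with pinned compound for 5 hr at ambient temperature. Total fluorescence was computed as S + 2P (555/632 nm).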
RECQ1 inh-1 = blocks DNA unwinding by human RECQ1 | RECQ1 DNA unwinding, red fluorescence kinetic read | Potency, µM (top dose mostly 57.3 µM), for the others: top-dose activity, negative = inhibition, hits mostly inhibitors | P46063 | hit rate 0.54% among 240,000;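 further: plate controls were vehicle for no effect and no enzyme for full effect; nearly all actives have a fitted effect of over 30% in size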
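50 nM RECQ1T1 preincubated 15 min with compound in Tris pH 8.0 buffer with MgCl2, DTT, Tween-20 and 2.5 ug/ml poly(dI-dC); started with 200 nM TAMRA/BHQ-2 forked duplex and 2 mM ATP. Unwinding read as fluorescence (525/598 nm), two reads 2 h apart.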
APE1 inh = APE1 (human) endonuclease inhibition; hit rate 0.35% among 350,000; P27695; Potency, µM (top dose mostly 65.8 µM), for the others: at the highest dose activity change, negative = inhibition, hits mostly inhibitors; recombinant APE1, TAMRA/BHQ-2 abasic DNA cleavage fluorescence;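 further: plate controls were vehicle for no effect and reference inhibitor for full effect; nearly all actives have a fitted effect of over 55% in size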
Target sequence (P27695 whole entry, looked up): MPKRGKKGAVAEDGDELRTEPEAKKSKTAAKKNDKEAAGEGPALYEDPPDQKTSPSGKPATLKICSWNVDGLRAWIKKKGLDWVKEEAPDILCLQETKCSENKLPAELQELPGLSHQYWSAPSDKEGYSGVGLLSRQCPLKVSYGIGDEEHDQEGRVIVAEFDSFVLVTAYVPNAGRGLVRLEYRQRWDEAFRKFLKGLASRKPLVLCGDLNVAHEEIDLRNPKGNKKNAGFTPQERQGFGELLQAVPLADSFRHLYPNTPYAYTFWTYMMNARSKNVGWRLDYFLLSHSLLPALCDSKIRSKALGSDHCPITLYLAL
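Readout is kinetic fluorescence (ex 525, em 598 nm) from cleavage of 50 nM TAMRA/BHQ-2 THF abasic duplex by 0.75 nM APE1, compound added 15 min beforehand at RT.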
TRb-SRC2 inh = inhibitors of human thyroid hormone receptor beta-SRC2 interaction; P10828; TRbeta-SRC2 peptide binding, fluorescence polarization; receptor liganded with 1 µM T3; Potency, µM (series often up to 106 µM), inactives show at the top dose activity change, negative = inhibition, hits mostly inhibitors; hit rate 0.065% among 280,000;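 further: plate controls were bound peptide for no effect and peptide without receptor for full effect; nearly all actives have a fitted effect of over 50% in size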
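Compounds were added to 0.6 uM TRb ligand-binding domain and 20 nM Texas Red-labeled SRC2 peptide in Tris buffer containing 1 uM T3, incubated 5 hr at ambient temperature, then read by fluorescence polarization.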
BLM inh-2 = BLM (human) helicase inhibition, confirmation. shares compounds with BLM inh-1. BLM DNA unwinding, fluorescence quenching, biochemical. AID 2585. Potency, µM, without a hit: max response, negative = inhibition, actives largely listed as inhibitors. hit rate 40% among 220;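 further: strand separation dequenches TAMRA so unwinding raises red fluorescence; series mostly up to about 69 µM; nearly all actives have a fitted effect of over 45% in size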
RECQ1 inh conf = confirmation of human RECQ1 helicase inhibitors | shares compounds with RECQ1 inh-1 | RECQ1 helicase DNA unwinding, fluorescence | Potency, µM (titrated, usually from 229 µM), for the others: at the highest dose activity change, negative = inhibition, usual class: inhibitors | hit rate 28% among 610 | AID 2708; further: nearly all actives have a fitted effect of over 45% in size
ADP FP counter = counter-screen for RECQ1 inhibitors: ADP displacement | shares compounds with RECQ1 inh-1 | ADP fluorescence polarization displacement counterscreen | Potency, µM (doses to about 228 µM), inactives show at the top dose activity change, negative = inhibition, hits mostly inhibitors | hit rate 27% among 530 | AID 2711; further: nearly all actives have a fitted effect of over 45% in size
RECQ1 inh-2 = blocks human RECQ1 DNA unwinding | hit rate 15% among 1,100 | recombinant RECQ1 DNA unwinding, red fluorescence | shares compounds with RECQ1 inh-1 | Potency, µM (doses to about 119 µM), inactives show top-dose activity, negative = inhibition, hits mostly inhibitors | AID 504841; further: nearly all actives have a fitted effect of over 50% in size
An asterisk follows results filed as active; ? = inconclusive; · = no result shown; ! = not active in a repeat; [ ] = another dose, or the depositor's remark. Unless noted, the call rests on the fitted dose curve; in most records, active means well fitted curve in the direction sought with a large enough effect; inconclusive means small, poorly fitted or top-dose-only effect, or another doubt; inactive means no such curve, though single readings can be large; an effect the other way counts as inactive or inconclusive. Unless noted, on the % scale 0 is the no-effect control and ±100 the full control effect; potency means the concentration at half of the fitted maximal effect.

SMILES	BLM inh-1	WRN inhibitor	TR SRC2 fluor cs	RECQ1 inh-1	APE1 inh	TRb-SRC2 inh	others
COC(=O)N(OC)c1ccccc1COc1ccn(-c2ccc(Cl)cc2)n1	·	·	2%[201 µM]	·	·	-5%[201 µM]
Cc1ccccc1CO[C@@H]1C[C@@]2(C(C)C)CC[C@]1(C)O2	·	·	1%[201 µM]	·	·	-6%[201 µM]
CCOC(=O)c1c(NC(=O)c2c(N)n(CCCOC)c3nc4ccccc4nc23)sc2c1CCCC2	4µM*	-4%	1%	-6%	2%	5%	BLM inh-2=-11%
Brc1c(Br)c(Br)c(Br)c(Br)c1Br	·	·	-3%[201 µM]	·	·	-4%[201 µM]
CCOc1ccc(N2C(=O)NC(=O)/C(=C\c3cc(OC)c(OC)cc3[N+](=O)[O-])C2=O)cc1	-7%	?	-2%	-4%	-2%	1%
CCN(CC)c1ccc(CC2C(=O)N(C)C(=O)N(C)C2=O)cc1	2%	20µM*	?	32µM*	-4%	?	RECQ1 inh-2=45µM*
O=C(O)c1ccccc1-c1c2cc(Br)c(=O)cc-2oc2[c]([Hg])c(O)c(Br)cc12	16µM*	·	45µM*[fluorescent]	25µM*	25µM*	20µM*!	RECQ1 inh conf=11µM*;ADP FP counter=0.2µM*
CCCCn1c(N)c(C(=O)OCC2CCCO2)c2nc3ccccc3nc21 (stereo not given)	-5%	-4%	0%	?	-10%	?	RECQ1 inh-2=10%
CN1C[C@@H](C(=O)N[C@@]2(C)O[C@]3(O)C4CCCN4C(=O)[C@@H](Cc4ccccc4)N3C2=O)C=C2c3cccc4[nH]cc(c34)C[C@@H]21 (stereo not given in full)	-14%	·	?	?	?	-9%	RECQ1 inh conf=?;ADP FP counter=7.9µM*
CC(C)[C@@]1(NC(=O)[C@@H]2C=C3c4cccc5[nH]cc(c45)C[C@H]3N(C)C2)O[C@@]2(O)[C@@H]3CCCN3C(=O)[C@H](Cc3ccccc3)N2C1=O	-21%	·	28%	-3%	?	?
CCc1cc(C)cc(CC)c1-c1c(OC(=O)C(C)(C)C)n2n(c1=O)CCOCC2	·	·	1%[201 µM]	·	·	-1%[201 µM]
CCSCCSP(=O)(OC)OC	·	·	-1%[201 µM]	·	·	0%[201 µM]
CCCCOCCOC(C)=O	·	·	1%[201 µM]	·	·	2%[201 µM]
CC(C)OCCCNC(=O)c1c(N)n(CC2CCCO2)c2nc3ccccc3nc12 (stereo not given)	5µM*	-21%[57.1 µM]	-2%	-12%	-7%	-19%	BLM inh-2=-11%
CCCCC(CC)CO[N+](=O)[O-] (stereo not given)	·	·	-1%[201 µM]	·	·	4%[201 µM]
C/C=C1/C[C@@H](C)[C@@](C)(O)C(=O)OCC2=CCN3CC[C@@H](OC1=O)[C@@H]23	-4%	·	-1%	?	?	-7%	RECQ1 inh-2=0%
CC1=NCCc2c1[nH]c1cc(O)ccc21	40µM*!	-28%	3%	?	?	6%	BLM inh-2=-2%
c1ccc(C2N3CCCN23)cc1 (stereo not given)	-1%	-4%[57.1 µM]	1%	7.9µM*	11%	-5%	RECQ1 inh conf=13%[114 µM];ADP FP counter=-2%[91.9 µM]
Cc1cccn2c(=O)cc(COc3cccc(NC(=O)COc4ccc(F)cc4)c3)nc12	14µM*	·	-1%	·	·	2%	BLM inh-2=?
C1=NCCc2c1[nH]c1ccccc21	·	-6%	·	·	·	·
